Source: ChEMBL document CHEMBL3433997, “St. Jude Leishmania screening dataset” (2016)

What was measured:
Assay type in all cases: functional
[1] = target: Solute carrier family 2, facilitated glucose transporter member 1 (Homo sapiens) (UniProt P11166); test: ST_JUDE_LEISH: Cytotoxicity at 2uM final concentration against transgenic Leishmania Mexicana promastigotes LmGLUT1 that are glucose transport deficient and complemented with the human glucose transporter GLUT1. Activity is measured by DNA content using SYBR green in vitro
[2] = target: Hexose transporter 1 (Plasmodium falciparum) (UniProt O97467); test: ST_JUDE_LEISH: Cytotoxicity at 2uM final concentration against transgenic Leishmania Mexicana promastigotes LmPfHT that are glucose transport deficient and complemented with the Plasmodium falciparum hexose transporter. Activity is measured by DNA content using SYBR green in vitro
[3] = target: Glucose transporter (Leishmania mexicana) (UniProt O61059); test: ST_JUDE_LEISH: Cytotoxicity at 2uM final concentration against transgenic Leishmania Mexicana promastigotes LmGT2 that are glucose transport deficient and complemented with the L. Mexicana glucose transporter 2. Activity is measured by DNA content using SYBR green in vitro

Solute carrier family 2, facilitated glucose transporter member 1 (Homo sapiens), sequence (P11166 whole entry): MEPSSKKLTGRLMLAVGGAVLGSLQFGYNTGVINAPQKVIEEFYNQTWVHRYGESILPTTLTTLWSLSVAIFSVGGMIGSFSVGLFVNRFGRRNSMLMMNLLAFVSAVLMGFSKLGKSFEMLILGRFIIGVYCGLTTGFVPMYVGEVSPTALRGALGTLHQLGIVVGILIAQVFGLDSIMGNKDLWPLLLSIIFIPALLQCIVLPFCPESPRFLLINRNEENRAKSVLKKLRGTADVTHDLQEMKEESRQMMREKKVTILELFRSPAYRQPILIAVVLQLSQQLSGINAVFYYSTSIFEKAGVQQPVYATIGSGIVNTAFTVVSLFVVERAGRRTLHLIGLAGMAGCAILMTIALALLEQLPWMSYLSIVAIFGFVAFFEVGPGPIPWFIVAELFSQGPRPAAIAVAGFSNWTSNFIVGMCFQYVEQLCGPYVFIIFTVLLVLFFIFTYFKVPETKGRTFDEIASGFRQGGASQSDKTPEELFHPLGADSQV

| SMILES | inhibition [1] [%] | inhibition [2] [%] | inhibition [3] [%] |
| --- | --- | --- | --- |
| O=C(Nc1cccc(-c2cccc(-c3nc4cc(C(F)(F)F)ccc4[nH]3)c2)c1)c1ccc(=O)[nH]n1 | 10.7 | 9.47 | 9.62 |
| Cc1ccc(NC(=O)c2ccc(NCCCN3CC(C)CC(C)C3)c([N+](=O)[O-])c2)cc1F (centres undefined) | 8.68 | 5.06 | 5.89 |
| Cc1[nH]c2ccccc2c1CC1CCN(CC2CCN(C(=O)/C=C/c3ccc(Cl)c(Cl)c3)CC2)CC1 | 0.92 | 1.33 | 1.79 |
